Source: the supplement of paper PMC12350171
Counter-ions that a name gives are not always drawn. A number with no mark means an inactive call.

Columns and labels:
Details in all cases: 20 µM
[1] = tested on: Salmonella enterica typhimurium; assay: growth AUC normalised to DMSO control (fraction of control); higher = less growth inhibition, active = hit call of the paper
In short: (§1)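 Pathogens passaged twice anaerobically were inoculated at a starting OD578 of 0.01 into pre-reduced mGAM plates with drug at 20 μM and 1% DMSO, sealed with breathable membranes. Haemophilus parainfluenzae medium was supplemented with hemin and NAD. OD578 was read hourly for 24 h, with three biological replicates. Growth-curve AUC was computed by the trapezoidal rule up to the exponential-to-stationary transition and normalised to DMSO controls on the same plate.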

Shigella flexneri = assay: as above
In short: as §1

Vibrio cholerae = assay: as above
In short: as §1

[2] = tested on: Yersinia pseudotuberculosis; assay: as above
In short: as §1

P. vulgatus RND KO = assay: growth AUC normalised to DMSO control (median) (fraction of control); higher = less growth inhibition, active = hit call of the paper
In short: (§2)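 For normalised area under the curve, growth curves were truncated at entry into stationary phase, integrated by the trapezoidal rule and divided against vehicle wells on the same plate. The curves came from strains passaged twice overnight without oxygen and then grown in mGAM in 96-well plates at a starting OD578 of 0.01. Each well held an approved-drug library compound at 20 μM with 1% DMSO, and OD578 was read hourly for 24 h in an anaerobic incubator. Values are medians of three biological replicates.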

P. vulgatus WT = assay: as above
In short: as §2

[3] = tested on: S. enterica typhimurium WT; assay: as above
In short: as §2

[4] = tested on: S. enterica typhimurium tolC KO; assay: as above
In short: as §2
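Wherever growth AUC normalised to DMSO control (median) is given: active when median AUC fell below 0.1.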

Row | Structure (SMILES) | growth AUC normalised to DMSO control [1] | growth AUC normalised to DMSO control (Shigella flexneri) | growth AUC normalised to DMSO control (Vibrio cholerae) | growth AUC normalised to DMSO control [2] | growth AUC normalised to DMSO control (P. vulgatus RND KO) | growth AUC normalised to DMSO control (P. vulgatus WT) | growth AUC normalised to DMSO control [3] | growth AUC normalised to DMSO control [4]
1 | CNC(=O)c1c(I)c(C(=O)NCC(=O)Nc2c(I)c(C(=O)O)c(I)c(C(=O)NCCO)c2I)c(I)c(N(C)C(C)=O)c1I [Ioxaglic acid] | 0.968 | 0.993 | 1.01 | 0.964 | 1.01 | 1 | 0.997 | 0.994
2 | NNCCc1ccccc1 [Phenelzine sulfate] | 1.03 | 1.05 | 1.03 | 1.02 | 1.1 | 1.16 | 0.994 | 0.955
3 | CCN1CCC[C@H]1CNC(=O)c1c(OC)ccc(Br)c1OC [Remoxipride hydrochloride] | 1.01 | 1.04 | 1.03 | 1.01 | 1.03 | 1.06 | 1.01 | 1.01
4 | C[C@]12CC[C@@H]3c4ccc(O)cc4CC[C@H]3[C@@H]1CCC2=O [Estrone] | 0.984 | 0.96 | 0.0258 (active) | 0.975 | 0.977 | 0.964 | 0.999 | 0.974
5 | Cc1cc(C(C)(C)C)c(O)c(C)c1CC1=NCCN1 [Oxymetazoline hydrochloride] | 0.997 | 0.994 | 1 | 1 | 0.994 | 0.988 | 1.01 | 0.985
6 | CN(C(=O)C(Cl)Cl)c1ccc(OC(=O)c2ccco2)cc1 [Diloxanide furoate] | 0.998 | 0.959 | 0.97 | 0.978 | 0.988 | 0.996 | 0.995 | 0.966
7 | C1N2CN3CN1CN(C2)C3 [Methenamine] | 1.02 | 1.02 | 1.05 | 1.03 | 1 | 1.03 | 1 | 0.991
8 | NC1CCN(c2c(F)cc3c(=O)c(C(=O)O)cn(C4CC4)c3c2Cl)C1 (stereo not given) [Clinafloxacin] | 0.00836 (active) | 0.0463 (active) | 0.023 (active) | 0.0284 (active) | 0.0165 (active) | 0.0148 (active) | 0.00822 (active) | 0.00725 (active)
9 | CNCCC(Oc1ccccc1OC)c1ccccc1 (stereo not given) [Nisoxetine hydrochloride] | 0.949 | 1.02 | 1 | 0.993 | 1.01 | 1 | 0.957 | 0.91
10 | N[C@@H](C(=O)N[C@@H]1C(=O)N2C(C(=O)O)=C(Cl)CS[C@H]12)c1ccccc1 [Cefaclor hydrate] | 0.492 (active) | 0.153 (active) | 1.03 | 0.209 (active) | 1.04 | 1.05 | 1.07 | 1.01
11 | CCCCC1C(=O)N(c2ccccc2)N(c2ccc(O)cc2)C1=O (stereo not given) [Oxyphenbutazone] | 0.996 | 1.04 | 1.03 | 1 | 1.03 | 1.06 | 1.01 | 1.01
12 | O=C1CN(/N=C/c2ccc([N+](=O)[O-])o2)C(=O)N1 [Nitrofurantoin] | 0.974 | 0.843 (active) | 0.964 | 0.999 | 0.253 | 0.556 | 0.836 | 0.858
13 | O=C(O)Cc1sc(-c2ccccc2)nc1-c1ccc(Cl)cc1 [Fentiazac] | 0.993 | 1.03 | 1 | 1.02 | 0.896 | 0.947 | 1 | 0.98
14 | CN(C)C/C=C(/c1ccc(Br)cc1)c1cccnc1 [Zimelidine dihydrochloride monohydrate] | 0.996 | 0.999 | 1 | 1.03 | 1.04 | 1.04 | 1.02 | 0.983
15 | CCC[C@@H]1C[C@@H](C(=O)N[C@@H]([C@H]2O[C@H](SC)[C@H](O)[C@@H](O)[C@H]2O)[C@H](C)Cl)N(C)C1 [Clindamycin hydrochloride] | 0.722 (active) | 0.648 (active) | 0.143 (active) | 0.0588 (active) | 0.0135 (active) | 0.0132 (active) | 0.835 | 0.437
16 | CN1CCN2c3ncccc3Cc3ccccc3C2C1 (stereo not given) [Mirtazapine] | 0.995 | 1.01 | 1.01 | 1 | 1.03 | 1.02 | 1 | 0.997
17 | CCN(CC)CCNC(=O)c1cc(Cl)c(N)cc1OC [Metoclopramide monohydrochloride] | 0.994 | 0.978 | 0.989 | 0.993 | 0.977 | 0.971 | 1 | 1
18 | CO[C@@]1(NC(=O)C2SC(=C(C(N)=O)C(=O)O)S2)C(=O)N2C(C(=O)O)=C(CSc3nnnn3C)CS[C@@H]21 (stereo not given in full) [Cefotetan] | 0.00234 (active) | 0.0192 (active) | 0.186 (active) | 0.0842 (active) | 0.0118 (active) | 0.0068 (active) | 0.00563 (active) | 0.00413 (active)
19 | CC(C)NC[C@@H](O)COc1ccc(CC(N)=O)cc1 [(R,+) Atenolol] | 1.01 | 1.06 | 1.07 | 1.02 | 1.04 | 1.01 | 1.02 | 0.986
20 | NC(=O)OCC(O)COc1ccc(Cl)cc1 (stereo not given) [Chlorphensin carbamate] | 1.01 | 1.01 | 1.03 | 1.01 | 0.992 | 0.994 | 1.02 | 0.987
21 | CC(Oc1ccccc1)C(=O)N[C@@H]1C(=O)N2[C@@H]1SC(C)(C)[C@@H]2C(=O)O (stereo not given in full) [Phenethicillin potassium salt] | 1.01 | 1.02 | 1 | 0.898 (active) | 0.0155 (active) | 0.00969 (active) | 1 | 0.00227 (active)
22 | CC[N+](C)(C)c1cccc(O)c1 [Edrophonium chloride] | 1.01 | 1 | 1.02 | 0.964 | 1.02 | 1.02 | 1.01 | 0.992
23 | CCN(CC)CCNC(=O)c1cc(Br)c(N)cc1OC [Bromopride] | 1.01 | 1.01 | 1.01 | 1 | 1 | 1.01 | 1.01 | 1.01
24 | CCn1nc(C(=O)O)c(=O)c2cc3c(cc21)OCO3 [Cinoxacin] | 0.0189 (active) | 0.0786 (active) | 0.0544 (active) | 0.0459 (active) | 1 | 1.01 | 0.0574 (active) | 0.0349 (active)
25 | CC[N+](C)(CC)CCC[n+]1c(-c2ccccc2)c2cc(N)ccc2c2ccc(N)cc21 [Propidium iodide] | 0.998 | 1.06 | 1.08 | 1.01 | 1.05 | 1.06 | 1.01 | 1
26 | N=C(NCCCCCCNC(=N)NC(=N)Nc1ccc(Cl)cc1)NC(=N)Nc1ccc(Cl)cc1 [Chlorhexidine] | 0.355 (active) | 0.0156 (active) | 0.954 | 0.307 (active) | 0.00823 (active) | 0.0134 (active) | 0.942 | 0.816
27 | CC(C)NCC(O)c1ccc(O)c(O)c1 (single isomer, unassigned; (+)) [(+) Isoproterenol-(+)-bitartrate salt] | 1.02 | 1.02 | 1.03 | 0.913 | 1.01 | 1.03 | 1.01 | 0.984
28 | CC(C)(O/N=C(\C(=O)N[C@@H]1C(=O)N2C(C(=O)[O-])=C(C[n+]3ccccc3)CS[C@H]12)c1csc(N)n1)C(=O)O [Ceftazidime pentahydrate] | 0.016 (active) | 0.0524 (active) | 0.494 (active) | 0.186 (active) | 0.0283 (active) | 0.0233 (active) | 0.214 | 0.0609 (active)
29 | CN(C)[C@@H]1C(=O)C(C(N)=O)=C(O)[C@@]2(O)C(=O)C3=C(O)c4c(O)ccc(Cl)c4[C@@H](O)[C@H]3C[C@@H]12 [Demeclocycline hydrochloride] | 0.00255 (active) | 0.0177 (active) | 0.056 (active) | 0.0357 (active) | 0.015 (active) | 0.0137 (active) | 0.00782 (active) | 0.00561 (active)
30 | CO/N=C(\C(=O)N[C@@H]1C(=O)N2C(C(=O)O)=C(COC(N)=O)CS[C@H]12)c1ccco1 [Cefuroxime sodium salt] | 0.0484 (active) | 0.0576 (active) | 0.0553 (active) | 0.0424 (active) | 0.011 (active) | 0.0132 (active) | 0.342 | 0.00393 (active)
